# In the library only some 21% were active in any assay of this set; here they are far more common.
# Shiga toxin inh = A qHTS for Small Molecule Inhibitors of Shiga Toxin; Vero cells, Shiga toxin protein synthesis inhibition reporter; 9.2% of 290,000 active; AID 2315, 2010; inhibition, % at 38.7 µM; in the data active = inhibition mostly above about 28%, no sharp cut-off; inactive = mostly below about 43%
# Cycloheximide cs = Cycloheximide Counterscreen for Small Molecule Inhibitors of Shiga Toxin | AID 2314, 2010 | 12% of 300,000 active | max response, % | cell reporter, cycloheximide protein synthesis inhibition counterscreen; in the data active = max response mostly above about 13%, no sharp cut-off; inactive = mostly below about 14%; also: read at 38.3 µM for the half of the compounds with a filed dose
# Pf growth 48h = Primary qHTS for delayed death inhibitors of the malarial parasite plastid, 48 hour incubation. P. falciparum luciferase growth in erythrocytes, 48 h. Potency, µM (top dose mostly 28.7 µM), hits mostly inhibitors. 5.9% of 310,000 active. AID 504832, 2011
#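 Compounds are pin-transferred into medium, infected erythrocytes (2% hematocrit, 0.1% parasitemia final) are added, and plates sit one parasite generation at 37 C in 5% CO2. Detection reagent is then added and luminescence measured.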
# HCV inhibitor = qHTS Assay for Inhibitors of Hepatitis C Virus (HCV); Huh7.5.1 HCVcc-Cre infection, luciferase reporter, 44 h; Potency, µM (doses to about 41.8 µM), usual class: inhibitors; 3.4% of 340,000 active
#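 Seed cells (1,000/well) for 4 h; treat with compound and infect with HCVcc-Cre, moi about 0.5. Incubate 44 h, then detect luciferase activity.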
# AMA1 RON2 block = qHTS for Inhibitors of AMA1-RON; Towards Development of Antimalarial Drug Lead: Primary Screen; 0.2% of 360,000 active; Potency, µM (doses to about 58.2 µM), actives largely listed as inhibitors; AlphaScreen AMA1-biotinylated RON2 peptide binding; also: nearly all actives have a fitted effect of over 45% in size
#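 AMA1 (3D7) with his tag at 25 nM final met compounds first, then biotinylated RON2 peptide at 25 nM; detection used donor plus acceptor beads, 10 µg/mL apiece, read by AlphaScreen after 30 min at room temperature.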
# Pf growth 96h = Primary qHTS for delayed death inhibitors of the malarial parasite plastid, 96 hour incubation | P. falciparum luciferase reporter growth, 96 h | Potency, µM (top dose mostly 28.7 µM), hits mostly inhibitors | 6.9% of 320,000 active | AID 504834, 2011
#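 Two-generation exposure (96 h) targets delayed-death phenotype. Reporter parasites carrying integrated firefly luciferase, in red cells at 2% hematocrit and 0.05% parasitemia final, kept at 37 C, 5% CO2; luminescence loss indicates inhibition.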
# A number is an active result; – = inactive; ? = inconclusive; · = no result shown; + = active, no number; [ ] = dose if it differs, or a comment. Unless noted, calls follow the shape of the dose curve; as a rule, active = well fitted curve in the direction sought with a large enough effect; inconclusive = small, poorly fitted or top-dose-only effect, or another doubt; inactive = no such curve, though single readings can be large; an effect the other way counts as inactive or inconclusive.
SMILES,Shiga toxin inh,Cycloheximide cs,Pf growth 48h,HCV inhibitor,AMA1 RON2 block,Pf growth 96h
CCc1nc2ccc(C(=O)Nc3cc(-c4ccccc4)ccc3OC)cn2c1N(CCN(C)C)CC1CC1,·,·,·,·,–,·
CCOC(=O)CN1C(=O)/C(=C/c2ccccc2Br)Oc2ccccc21,–,–,–,–,–,2.1µM
O=c1c(Br)c(N2CCCC2)cnn1-c1ccccc1,81,47,–,–,–,–
O=C(NCC(=O)N1CCN(S(=O)(=O)c2ccccc2F)CC1)c1ccc(Br)o1,–,–,–,–,–,–
CCC1CCCCN1C(=O)CSc1nnc(-c2ccco2)o1 (stereo unspecified),62.2,37.3,–,–,–,–
CN(Cc1ccc(OC(F)F)cc1)C(=O)/C=C/c1ccc(S(=O)(=O)N2CCOCC2)cc1,·,·,·,?,–,·
CCCCc1ccc(NC(=O)c2cnccn2)cc1,61,37,–,–,–,–
COc1ccc(-c2ccc(NS(=O)(=O)c3cc([N+](=O)[O-])c(C)c([N+](=O)[O-])c3)cc2)nn1,–,–,–,–,–,–
COc1ccc(/C=N/NC(=O)c2[nH]c3ccc(Br)cc3c2-c2ccccc2)c(C(=O)O)c1OC,–,–,–,–,–,–
O=C(c1ccc(-n2cncn2)c2ccoc12)N1CCOCC1,·,·,·,·,–,·
NS(=O)(=O)c1ccc(CCNC(=S)NC2CCCCC2)cc1,–,–,–,–,–,–
COc1cc(/C=C(/C#N)c2nc3ccccc3[nH]2)ccc1OCC(=O)Nc1ccccc1C(C)C,–,–,?,?,–,9.3µM
COc1ccc(N(CC(=O)Nc2ccccc2C(=O)O)S(=O)(=O)c2ccc(C)c([N+](=O)[O-])c2)cc1,–,–,–,–,–,–
Cc1ccc(C(=O)N2CCN(S(=O)(=O)c3ccc(C)cc3)CC2)cc1,–,–,–,–,–,13.1µM
CCOC(=O)Cc1csc(N/N=C/c2cccc([N+](=O)[O-])c2)n1,–,–,–,?,–,–
O=C(COC(=O)/C=C/c1ccc(C(F)(F)F)cc1)NC1CCS(=O)(=O)C1 (stereo unspecified),·,·,–,–,–,–
OC(CNCc1ccc(F)cc1)(c1ccccc1)c1ccc(F)cc1 (stereo unspecified),–,–,2.6µM,–,–,1.7µM
COc1ccccc1N1CCN(C(=O)c2cc(-c3ccc4c(c3)OCO4)on2)CC1,–,–,–,?,–,?
COC(=O)C1=CN(c2cc(C)cc(C)c2)C=C(C(=O)OC)C1c1cccc(F)c1,–,–,12µM,–,–,?
CC(C)CSc1nnc2c3ccccc3n(C)c2n1,·,33.9,–,–,–,6.57µM
NC(=O)c1cc([N+](=O)[O-])ccc1NCCN1C(=O)c2ccccc2C1=O,65.3,23.4,–,·,·,–
O=C(Cc1ccccc1)N/N=C/c1ccccc1Cl,–,40.9,–,–,–,?
CCCn1c(C(C)Nc2nc(-c3ccc(Cl)c([N+](=O)[O-])c3)cs2)nc2cc(Cl)c(N3CCCCC3)cc21 (stereo unspecified),–,–,?,?,–,?
O=C(CNc1cccc(S(=O)(=O)N2CCOCC2)c1)Nc1ccccc1F,–,–,–,–,–,–
Cc1cnc(-c2nnc(N(C)C(=O)c3ccccn3)s2)cn1,–,–,–,·,·,–
SMILES,Shiga toxin inh,Cycloheximide cs,Pf growth 48h,HCV inhibitor,AMA1 RON2 block,Pf growth 96h
Cc1cc(NC(=O)COc2cccc([N+](=O)[O-])c2)no1,–,–,1.7µM,–,–,–
CCCCCCCC/C=C\CCCCCCCC(=O)NCc1ccc(O)c(OC)c1,·,·,?,·,·,16.9µM
CC1(Oc2ccc(-n3ccnc3)cc2)CCN(Cc2cccn2-c2nccs2)C1 (stereo unspecified),·,·,·,·,–,·
CC(=O)c1cccc(OCc2cc(C(=O)NCc3nc(C)c(C)s3)no2)c1,83,40,–,·,–,–
CNC(=S)N1N=C(c2ccc(C)cc2)CC1c1ccc(Cl)cc1 (stereo unspecified),–,–,·,?,–,8.28µM
CCCNC(=O)c1ccccc1NC(=O)C1COc2ccccc2O1 (stereo unspecified),–,–,?,?,–,?
O=C(C[n+]1cc(Br)cc2ccccc21)c1ccc(Cl)cc1,–,–,?,–,–,13.1µM
CC(/C=C/c1ccc2c(c1)OCO2)=N\NC(=O)c1ccccc1,152.1,41.2,–,–,–,–
O=C(OCc1ccccc1)[C@@H]1COC(c2ccc(Br)cc2)=N1,+,38,·,·,·,·
Cc1ccc2cc(CCNC(=O)CCCc3ccccc3)c(=O)[nH]c2c1,–,–,–,–,–,?
Cc1nc(-c2cccc(S(=O)(=O)N3CCOCC3)c2)cs1,–,–,13µM,–,–,–
COc1ccc(-n2c(N)c(C(=O)NCc3ccco3)sc2=S)cc1,–,–,?,–,–,?
CCNC(=O)C1(C)CCN(C(=O)c2ccc3c(c2)OCO3)C1 (stereo unspecified),·,·,·,·,–,·
CC(=O)c1cnc(-c2ccccc2Cl)s1,–,–,–,–,–,–
Cc1ccccc1Cn1nc(C)c(NC(=O)c2cc3nc(-c4ccco4)cc(C(F)(F)F)n3n2)c1C,–,–,13.1µM,?,–,·
N/C(Cc1ccc(Cl)cc1Cl)=N\OC(=O)c1ccccc1,32,19,?,–,–,–
COc1ccc(N(CC(=O)NC2CC3CCC2C3)S(=O)(=O)c2ccc(C)cc2)cc1Cl (stereo unspecified),·,·,·,·,–,·
COc1ccc(-n2c(C)ccc2-c2ccccc2)cn1,·,–,?,–,–,?
C[C@@H]1CN([C@H](C)CO)C(=O)c2cc(NS(=O)(=O)c3ccc(F)cc3)ccc2O[C@@H]1CN(C)Cc1ccc(Cl)c(Cl)c1,·,·,·,6.3µM,–,·
Cc1ccc2nc(NCc3ccccc3)c(C=NCc3cccnc3)c(=O)n2c1,30.3,14.2,–,–,–,–
O=C(Nc1cccc(F)c1)/C(=C/c1ccco1)NC(=O)c1ccco1,–,20,–,–,–,–
O=C(Cn1cc(S(=O)(=O)N2CCN(c3ccccc3F)CC2)c2ccccc2c1=O)NCCCN1CCCCCC1,–,–,?,22µM,–,–
O=C(Nc1ccccc1Cl)N1CCSc2ccccc21,–,–,1.5µM,–,–,–
CCn1c(-c2cc(-c3cc(OC)ccc3OC)nc3ccccc23)n[nH]c1=S,–,–,·,–,?,0.37µM
CCCn1cnc2cc(NC(=O)c3ccco3)ccc21,79.6,62.6,–,–,–,–
c1ccc(-c2cc3c(N4CCCCC4)ncnc3s2)cc1,–,–,–,?,–,–
Nc1nonc1-c1noc(-c2ccccc2Br)n1,38,30,–,–,–,?
CCCCCC1CCC(C(=O)NCCN2CCOCC2)CC1 (stereo unspecified),–,–,–,–,–,?

# Screening results deposited in PubChem BioAssay by National Center for Advancing Translational Sciences (NCATS).
